# Calls of active or inactive are those of the source.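 The calls were made as follows, unless noted: active = mean z-score across replicates of 1.96 or higher in either the MELAS or the Rieske mutant cell line; inactive = the rest.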
# Key:
# [1] = MELAS cybrid and Rieske KO viability enhancers – cell-based, MELAS cybrids, Rieske KO mouse fibroblasts, CellTiter-Glo, primary screen (AID 1508586); details: low glucose;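 also: z relative to plate mean and SD of compound and empty wells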
# [2] = target: NAD(+) hydrolase SARM1 (Homo sapiens) (UniProt Q6SZW1); assay: blocking NAD cleavage by SARM1 SAM-TIR – cell lysate, NAD-Glo luminescence (AID 1508614;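 active = compound whose remaining NAD level is above about 45 nM, limit read from the data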;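 also: higher remaining NAD means stronger inhibition of SARM1 NADase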); details: SAM-TIR HEK293T lysate NADase, at 1 µM, stronger effect = higher value
# Sequence of NAD(+) hydrolase SARM1 (Homo sapiens) (Q6SZW1 whole entry, looked up, the tested form may be a part): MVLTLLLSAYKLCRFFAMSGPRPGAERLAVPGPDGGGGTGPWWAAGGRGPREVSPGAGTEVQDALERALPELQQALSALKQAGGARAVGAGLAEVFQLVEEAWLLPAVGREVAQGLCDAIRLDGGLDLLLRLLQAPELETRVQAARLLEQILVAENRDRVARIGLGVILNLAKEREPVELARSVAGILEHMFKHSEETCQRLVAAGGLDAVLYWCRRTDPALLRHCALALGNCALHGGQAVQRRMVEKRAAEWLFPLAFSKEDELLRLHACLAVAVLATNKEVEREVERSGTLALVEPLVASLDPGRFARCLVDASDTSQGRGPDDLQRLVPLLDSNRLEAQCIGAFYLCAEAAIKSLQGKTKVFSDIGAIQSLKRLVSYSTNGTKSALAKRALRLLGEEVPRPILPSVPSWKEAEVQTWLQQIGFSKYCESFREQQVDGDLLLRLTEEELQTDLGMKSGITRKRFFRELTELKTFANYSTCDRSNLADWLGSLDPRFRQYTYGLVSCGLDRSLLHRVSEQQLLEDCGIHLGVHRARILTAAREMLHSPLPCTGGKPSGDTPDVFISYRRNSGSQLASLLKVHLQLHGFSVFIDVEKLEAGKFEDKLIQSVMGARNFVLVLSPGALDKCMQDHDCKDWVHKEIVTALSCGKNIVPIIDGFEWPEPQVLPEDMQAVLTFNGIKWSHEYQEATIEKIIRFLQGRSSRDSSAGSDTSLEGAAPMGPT
# [3] = target: Mitogen-activated protein kinase 7 (Homo sapiens) (UniProt Q13164); assay: Gal4-ERK5 driven luciferase induction – cell-based, HTS, primary screen (AID 1508626;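 active = luciferase signal above three times the same-plate solvent-only control wells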;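 also: luciferase driven by Gal4-ERK5 fusion binding five Gal4 sites before minimal TATA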); details: HeLa Gal4-ERK5 transactivation, 18 h, at 5 µM, stronger effect = higher value
# Sequence of Mitogen-activated protein kinase 7 (Homo sapiens) (Q13164 whole entry, looked up, the tested form may be a part): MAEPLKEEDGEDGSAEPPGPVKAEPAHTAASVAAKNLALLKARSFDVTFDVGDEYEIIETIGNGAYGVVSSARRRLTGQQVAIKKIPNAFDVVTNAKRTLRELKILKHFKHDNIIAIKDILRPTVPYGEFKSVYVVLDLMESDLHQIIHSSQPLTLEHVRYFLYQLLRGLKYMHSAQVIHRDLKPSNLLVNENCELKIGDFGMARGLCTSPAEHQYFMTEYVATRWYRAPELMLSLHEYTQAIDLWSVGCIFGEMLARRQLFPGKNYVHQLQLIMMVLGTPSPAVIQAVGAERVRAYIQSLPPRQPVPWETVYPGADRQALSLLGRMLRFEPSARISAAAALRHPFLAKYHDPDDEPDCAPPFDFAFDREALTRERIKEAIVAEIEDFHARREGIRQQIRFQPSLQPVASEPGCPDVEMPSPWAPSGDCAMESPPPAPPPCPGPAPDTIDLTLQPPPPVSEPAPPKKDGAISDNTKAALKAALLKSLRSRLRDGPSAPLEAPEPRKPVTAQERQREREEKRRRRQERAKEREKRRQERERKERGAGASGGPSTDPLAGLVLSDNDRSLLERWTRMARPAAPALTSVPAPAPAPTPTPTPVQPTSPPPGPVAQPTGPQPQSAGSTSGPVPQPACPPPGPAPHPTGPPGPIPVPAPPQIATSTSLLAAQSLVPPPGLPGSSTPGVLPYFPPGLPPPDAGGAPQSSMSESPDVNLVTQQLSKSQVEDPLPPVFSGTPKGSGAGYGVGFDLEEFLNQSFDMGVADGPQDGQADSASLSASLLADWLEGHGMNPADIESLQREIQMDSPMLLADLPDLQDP
# [4] = blockers of cellular phospholipid synthesis – cell-based, LOPAC library, screen 4, primary screen (AID 1347384; call rule not given here); details: animal cells, phospholipid biosynthesis inhibition screen; at 10 µM
# [5] = compounds altering circadian rhythm period length – cell-based, LOPAC library, luminescence reporter (AID 2774; call rule not given here;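 also: values are relative to mean of DMSO wells on each plate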); details: circadian reporter cells, at 7 µM, actives lie on both sides
# [6] = tested on: Hepatitis C virus NS3 helicase; assay: blockers of NS3h binding to ssDNA – biochemical, fluorescence polarization, LOPAC1280 library, primary screen (AID 687035; in the data active = inhibition above about 37%); details: Purified HCV NS3 helicase, Cy5-dT15 ssDNA binding fluorescence polarization; stronger effect = higher value; concentration not given here
# [7] = compounds altering Cy5-DNA-NS3h complex signal – biochemical, LOPAC1280, artefact control for HCV NS3 helicase inhibitor project (AID 687037; call rule not given here); details: Cy5-DNA-NS3h complex fluorescence interference counterscreen
# [8] = galactose survival enhancers in mitochondrial complex I cybrids – cell-based, galactose medium, ATP luminescence, primary screen (AID 1645843;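 active = z-score of at least 1.8 in each of two replicates, scored against plate mean and spread of sample wells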;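 also: positive z means more ATP and so rescue of galactose-driven cybrid death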); details: complex I mutant cybrid cells, 72 h, stronger effect = higher value
# [9] = MELAS cybrid survival, CellTiter-Glo 48 h, stronger effect = higher value
# [10] = Rieske KO mouse fibroblast survival, CellTiter-Glo 72 h
smiles,measurement,setting,value
C=Cc1c(C)c2cc3nc(cc4[nH]c(cc5nc(cc1[nH]2)C(C)=C5CCC(=O)O)c(CCC(=O)OC)c4C)[C@@]1(C)C3=CC=C(C(=O)OC)C1C(=O)OC (stereo not given in full),z-score,[1]; [9],1.85 (inactive)
same,z-score,[1]; [10],1.33
C/C=C/C1=C(C(=O)O)N2C(=O)[C@@H](NC(=O)[C@H](N)c3ccc(O)cc3)[C@H]2SC1,z-score,[1]; [9],-0.679 (inactive)
same,z-score,[1]; [10],-1.17
same,remaining NAD,[2],10 nM (inactive)
same,luciferase signal,[3],48 AU (inactive)
C#C[C@]1(OC(C)=O)CC[C@H]2[C@@H]3CCC4=CC(=NO)CC[C@@H]4[C@H]3CC[C@@]21CC,z-score,[1]; [9],0.995 (inactive)
same,z-score,[1]; [10],0.685
O=C(O)C1=CS[C@@H]2/C(=C\c3cnc4n3CCOC4)C(=O)N12,outcome,[4],inactive
N#CC(=C(\N)Sc1ccccc1N)/C(C#N)=C(/N)Sc1ccccc1N,period change,[5],-0.02 h (inactive)
same,inhibition,[6],-1% (inactive)
same,fluorescence ratio (interference),[7],1 (inactive)
same,outcome,[4],inactive
same,z-score,[8],-1.33 (inactive)
C[C@H](Cc1cc2c(c(C(N)=O)c1)N(CCCO)CC2)NCCOc1ccccc1OCC(F)(F)F,z-score,[1]; [9],-0.477 (inactive)
same,z-score,[1]; [10],-0.901
CN1[C@@H]2CC[C@@H]1CC(OC(=O)C(CO)c1ccccc1)C2 (stereo not given in full),z-score,[1]; [9],0.0633 (inactive)
same,z-score,[1]; [10],-0.0663
CN(C)C(=O)N=NC(=O)N(C)C,inhibition,[6],-4% (inactive)
same,fluorescence ratio (interference),[7],1 (inactive)
same,outcome,[4],inactive
CO[C@H]1/C=C/O[C@@]2(C)Oc3c(C)c(O)c4c(O)c(c(/C=N/N5CCN(C6CCCC6)CC5)c(O)c4c3C2=O)NC(=O)/C(C)=C\C=C\[C@H](C)[C@H](O)[C@@H](C)[C@@H](O)[C@@H](C)[C@H](OC(C)=O)[C@@H]1C,z-score,[1]; [9],0.699 (inactive)
same,z-score,[1]; [10],0.251
COc1cccc2c1C(=O)c1c(O)c3c(c(O)c1C2=O)C[C@@](O)(C(=O)CO)C[C@@H]3O[C@@H]1C[C@H](N)[C@@H](O)[C@H](C)O1,z-score,[1]; [9],6.67 (active)
same,z-score,[1]; [10],-1.72
NC(=O)c1cc[n+](CC2=C(C(=O)O)N3C(=O)[C@@H](NC(=O)[C@@H](c4ccccc4)S(=O)(=O)O)[C@H]3SC2)cc1,outcome,[4],inactive
COC(=O)c1c(NC(=O)Cc2ccccc2)c2cc(NCc3nccs3)cnc2n1CC(C)C,z-score,[1]; [9],-0.876 (inactive)
same,z-score,[1]; [10],1.74
same,z-score,[8],-1.62 (inactive)
CC(=O)[C@@]12OC(C)(c3ccccc3)O[C@@H]1C[C@H]1[C@@H]3CCC4=CC(=O)CC[C@]4(C)[C@H]3CC[C@@]12C (stereo not given in full),z-score,[1]; [9],0.905 (inactive)
same,z-score,[1]; [10],1.8
COc1c(O[C@@H]2O[C@H](CO)[C@@H](O)[C@H](O)[C@H]2O)cc2c(c1OC)-c1ccc(SC)c(=O)cc1[C@@H](NC(C)=O)CC2,z-score,[1]; [9],0.122 (inactive)
same,z-score,[1]; [10],0.151
N[C@@H](C(=O)N[C@@H]1C(=O)N2C(C(=O)O)=C(Cl)CC[C@H]12)c1ccccc1,z-score,[1]; [9],0.0513 (inactive)
same,z-score,[1]; [10],-0.0591

# Reference: PubChem BioAssay
